# High-throughput results: PubChem, National Center for Advancing Translational Sciences (NCATS)
# Most compounds without a hit are left out; they make up all but 11% or so of the library.
# JMJD2A Tudor inh = JMJD2A Tudor domain (human) inhibition | O75164 | AID 504339 | Potency, µM (doses to about 114 µM), for the others: at the highest dose activity change, negative = inhibition, actives largely listed as inhibitors | AlphaScreen JMJD2A-Tudor / H3K4me3 peptide binding | hit rate 4.4% among 390,000; further: on the % scale 0 is the no-effect control and ±100 the full control effect; nearly all actives have a fitted effect of over 50% in size
# HP1b chromo inh = HP1-beta chromodomain-methylated histone interaction inhibition; P83916; AlphaScreen HP1-beta / biotin-H3K9me3 peptide binding; Potency, µM (titrated, usually from 114 µM), inactives show at the top dose activity change, negative = inhibition, most hits filed as inhibitors; hit rate 0.56% among 390,000; further: nearly all actives have a fitted effect of over 70% in size
#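 AlphaScreen: HP1-beta (50 nM) preformed 30 min with biotin-H3(1-18)K9me3 peptide (50 nM) in PBS pH 7.4, 0.01% Tween-20. Compound added for 30 min at RT, then streptavidin donor/nickel chelate acceptor beads (10 ug/mL) for 30 min.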
# L3MBTL1 block = L3MBTL1 (human) inhibition | AlphaScreen L3MBTL1–H3K9me1 peptide binding | Potency, µM (series often up to 57.1 µM), without a hit: at the top dose activity, negative = inhibition, most hits filed as inhibitors | AID 485360 | hit rate 0.66% among 230,000 | Q9Y468; further: on the % scale 0 is the no-effect control and ±100 the full control effect; nearly all actives have a fitted effect of over 60% in size
#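 L3MBTL1 (50 nM) pre-complexed 30 min with biotinylated H3(1-15)K9me1 peptide (75 nM), then compounds added for 30 min at room temperature; AlphaScreen streptavidin donor/nickel chelate acceptor beads (10 ug/mL final) read after 30 min dark incubation.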
# BAZ2B block = inhibitors of human BAZ2B bromodomain | Q9UIF8 | AlphaScreen BAZ2B-H3K14Ac peptide displacement | Potency, µM (series often up to 114 µM), for the others: at the top dose activity change, negative = inhibition, usual class: inhibitors | hit rate 4.4% among 360,000; further: on the % scale 0 is the no-effect control and ±100 the full control effect; nearly all actives have a fitted effect of over 60% in size
#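 AlphaScreen displacement: compounds (up to 110uM) incubated 30 min at room temperature with a preformed 50 nM BAZ2B/50 nM biotinylated H3K14Ac peptide complex in PBS pH 7.4 with Tween-20. Donor and acceptor beads at 10 ug/mL final added, 20 min light-protected before reading.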
# G9a block = G9a (human) methyltransferase inhibition; Q96KQ7; G9a H3K9 monomethylation, AlphaScreen, 2 h; Potency, µM (top dose mostly 102 µM), for the others: at the top dose activity, negative = inhibition, usual class: inhibitors; hit rate 8.8% among 350,000; AID 504332; further: on the % scale 0 is the no-effect control and ±100 the full control effect; nearly all actives have a fitted effect of over 75% in size
#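 Methyltransferase reactions run at room temperature for 2 h (20 nM enzyme, 500 nM biotin-H3K9 peptide, 20 uM SAM) after a 15 min compound preincubation; product detected by AlphaScreen beads and anti-H3K9me1 antibody.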
# * hit, by the source's call; ? = inconclusive; nt = not tested or not shown; [ ] = dose if it differs, or a comment. The call rests on the fitted dose curve; in most records, active means well fitted inhibition curve with a large enough effect; inconclusive means small, poorly fitted or top-dose-only effect; inactive means no such curve, though single readings can be large or run the other way. Potency means the concentration at half of the fitted maximal effect.
SMILES,JMJD2A Tudor inh,HP1b chromo inh,L3MBTL1 block,BAZ2B block,G9a block
N#Cc1c(/N=C/c2ccco2)sc2c1CCC2,-29%,-3%,nt,-28%,?
N#Cc1ccc(C(=O)NCC(=O)OC(C(=O)Nc2cc(C(F)(F)F)ccc2Cl)c2ccccc2)cc1 (configuration not stated),-23%,nt,nt,nt,nt
Clc1ccccc1-c1ccc2ncnc(NCCN3CCOCC3)c2c1,nt,nt,nt,nt,-1%[0.501 µM]
Oc1ccc(N=Cc2ccc(-c3cccs3)s2)cc1,35µM*,?,?,?,?
N=C1Sc2ccccc2C2=NCCCN12,nt,nt,nt,nt,0.11µM*
Cc1nc(/C=C/c2ccccc2)[nH]c(=O)c1-c1ccccc1,-17%,14%,14%,6%,-12%
CCN(CC)S(=O)(=O)c1ccc(C(=O)NCc2n[nH]c(=S)n2-c2ccccc2OC)cc1,22µM*,17%,2%,-6%,3.5µM*
CN(C)CCOC(=O)C12CC3CC(C1)CC(C(=O)OCCN(C)C)(C3)C2,3%,23%,-25%,1%,56µM*
COc1ccc(CNc2nc3ccccc3n2C)c(OC)c1,-11%,22%,-4%,-10%,11%
Fc1ccc(CNC(=S)Nc2cccc(C(F)(F)F)c2)cc1,11%,45%,49%,45%,108%[59 µM]
COc1ccc(N2CCN(C(=O)CSc3nc4[nH]ncc4c(=O)n3-c3cccc4ccccc34)CC2)cc1,-34%,-5%,nt,-33%,40µM*
Cc1ccc(-c2nnc3c4ccccc4c(C)nn23)cc1NC(=O)c1ccccc1Cl,-11%,10%,nt,-27%,8%[59 µM]
CC(=O)Nc1ccc(NC(=O)CSc2cn(CC(=O)N(C(C)C)C(C)C)c3ccccc23)cc1,-16%,16%,nt,-22%,-7%[59 µM]
COc1ccc(CNC2CCCCC2C)c(OC)c1 (configuration not stated),2µM*,?,7%,56µM*,14µM*
O=C1CC(Nc2ccc(N3CCOCC3)cc2)C(=O)N1c1cccc(C(F)(F)F)c1 (configuration not stated),?,-15%,?,56µM*,14µM*
CCc1ccc(NS(=O)(=O)c2cccc3nonc23)cc1,-26%[11.4 µM],-12%,nt,?,45µM*
CCOC(=O)c1cnn(-c2ccc(C(=O)Nc3ccc(C(C)=O)cc3)cc2)c1N,-7%,35%,nt,-1%,0%[59 µM]
COc1ccc(C2C=C(c3ccccc3)Nc3nc(NS(=O)(=O)c4ccc(C)cc4)nn32)cc1 (configuration not stated),-19%,18%,nt,2%,-2%[59 µM]
N#Cc1ccc(NC(=O)Cn2c3[n+](c4ccc(C(F)(F)F)cc42)CCCCC3)cc1,14µM*,-8%,-3%[11.4 µM],-13%,?
CCCC(=O)N1CCc2cc(-c3nc(N)sc3C)ccc21,-17%,-27%,-4%,-7%,40µM*
NC(=O)c1nc(-c2ccc(F)c(F)c2)nc2c1[nH]c(=O)n2-c1cccc(Cl)c1,-10%,34%,nt,2%,9%[59 µM]
CC(C)Oc1ccc(C(=O)Nc2ccc3c(c2)n(C)c(=O)n3C)cc1,-9%,49%,3%,?,-2%
CCOc1ccc(/C=N/n2c(COc3ccccc3)n[nH]c2=S)cc1OC,20µM*,-10%,nt,23%,8.9µM*
OC(CNC1CCCc2ccccc21)COc1c(Cl)cccc1Cl (configuration not stated),5.6µM*,7%,3%,40µM*,7.9µM*
CCCN(CCO)Cc1ccc(Br)cc1,20µM*,?,8%,?,8.9µM*
SMILES,JMJD2A Tudor inh,HP1b chromo inh,L3MBTL1 block,BAZ2B block,G9a block
COc1cccc(C=C2SC(=S)NC2=O)c1,-28%,-17%,nt,nt,nt
COc1ccc(NC(=O)C2C3C=CC(O3)C2C(=O)O)cc1 (configuration not stated),-18%,25%,2%,-1%,40µM*
CCCCCCCCCCCCCCCCC(C(=O)O)C(O)(CC(=O)O)C(=O)O (configuration not stated),nt,nt,nt,nt,-40%[12.7 µM]
O=S(=O)(c1ccc(-n2cnnn2)cc1)N1CCN(c2cccc(Cl)c2)CC1,-14%,23%,nt,4%,8%[59 µM]
CC1(NC(=O)CCc2nc3sc4c(c3c(=O)[nH]2)CCCC4)CCS(=O)(=O)C1 (configuration not stated),?,-16%,?,79µM*,50µM*
CCn1cc(C(=O)NCc2ccccc2)c(=O)c2cc(S(=O)(=O)N3CCOCC3)ccc21,-14%,23%,nt,nt,-7%[59 µM]
CC1(C)CC(=O)C(C(c2cccnc2)C2C(=O)CC(C)(C)CC2=O)C(=O)C1,-32%,32%,nt,-1%,50µM*
COc1cccc(-c2ccc(-c3noc(-c4cccs4)n3)c(OC)n2)c1,28%,12%,nt,2%,1.3µM*
Cc1ccc(S(=O)(=O)N2CCOCC2)cc1NC(=O)CNCC1CCCCC1,4µM*,-19%,5%,nt,10µM*
CC1=NN(c2ccccc2)C(=O)/C1=C\c1cc(C)n(-c2ccccc2)c1C,-27%,?,0%,?,3.5µM*
CC(C)Cc1nnc(NC(=O)C2=COCCO2)s1,-10%,40%,3%,-17%,1%[12.7 µM]
C/C(=N/OC(=O)c1ccc(C)cc1)c1ccc(N2C(=O)C3CCCCC3C2=O)cc1 (configuration not stated),40µM*,-11%,13%,10%,-27%
CCOC(=O)c1ccc(S(=O)(=O)NNS(=O)(=O)c2ccc(C)cc2)cc1,-13%,34%,nt,3%,7%[2.33 µM]
CCN(CC)c1ccc(NC(=O)CN2CCN(CC(=O)Nc3ccccc3OC)CC2)cc1,56µM*,?,nt,?,45µM*
CN1CCN(CCOc2ccc(Cl)c(Cl)c2)CC1,0.79µM*,16µM*,0%,50µM*,10µM*
CCC(=O)Nc1nc2nc(-c3ccccc3)cc(=O)n2[nH]1,?,-10%,nt,-29%,45µM*
COc1cc(CNCc2ccccn2)ccc1OCc1c(Cl)cccc1Cl,?,20%,?,89µM*,-37%
CCOC(=O)CSc1nc2c(c(=O)[nH]c(=O)n2C)n1C/C=C(/C)Cl,-18%,-26%,4%,6%,14µM*
Oc1ccccc1C=NN=Cc1c(O)ccc2ccccc12,-5%,47%,nt,nt,nt
